Bioassay records: PubChem BioAssay, National Center for Advancing Translational Sciences (NCATS)
Only some compounds are listed: those with a hit (about 19% of all), similar ones and a draw of the others.
TDP1 cell CPT: growth inhibition of DT40 Tdp1-/-;hTDP1 cells with camptothecin (screen for TDP1 inhibitors); actives 12% (n = 420,000); chicken DT40 Tdp1-/-;hTDP1 cells + 20 nM CPT, ATP luminescence, 48 h; Potency, µM (titrated, usually from 46.2 µM), for the others: at the top dose activity change, negative = growth inhibition, most hits filed as inhibitors; further: potency means the concentration at half of the fitted maximal effect; nearly all actives have a fitted effect of over 55% in size
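Chicken DT40 Tdp1-/- cells complemented with human TDP1, 400 cells/well, exposed to compounds plus 20 nM camptothecin for at least 48 h at 37 C; viability read as ATP content by CellTiter-Glo luminescence.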
uPA surface inh: cell surface uPA generation inhibition | AID 540303 | Potency, µM (series often up to 38.3 µM), for inactives: at the highest dose activity change, negative = inhibition, most hits filed as inhibitors | cell surface uPA generation assay, qHTS | actives 0.31% (n = 330,000); active means well fitted inhibition curve with a large enough effect; inconclusive means small, poorly fitted or top-dose-only effect; inactive means no such curve, though single readings can be large or run the other way; tested in mouse RAW 264.7 cells; further: potency means the concentration at half of the fitted maximal effect; nearly all actives have a fitted effect of over 55% in size
IL1B secr inh: inflammasome signaling inhibition, IL-1 beta readout. THP-1 LPS/ATP IL-1B secretion, AlphaLISA, 16 h; hits give low values. activity change, % at 57.5 µM. actives 4.7% (n = 360,000); in the data active means activity change below about -50%; inconclusive means mostly about -30% to -49%
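Secreted IL-1B measured by AlphaLISA bead assay after 16 h compound exposure of THP-1 cells; compounds (final up to 57.5 uM) added 1 h before LPS (250 ng/mL) and ATP (1.25 mM) stimulation; lower signal means less secretion.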
HT1080 IDH1KD tx: toxicity to HT-1080 IDH1 knockdown cells (counter line). HT-1080 IDH1 knockdown viability, ATP luminescence, 48 h. Potency, µM (doses to about 46.1 µM), for inactives: at the highest dose activity, negative = toxicity, hits mostly cytotoxic. actives 2% (n = 360,000). AID 686971;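 further: potency means the concentration at half of the fitted maximal effect; 0% = DMSO wells and -100% = cell-free medium wells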
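In this qHTS, HT-1080 cells depleted of IDH1 are exposed for 48 h at 37 °C to compound titrations. Toxicity is scored from CellTiter-Glo luminescence, with DMSO as full viability and medium alone as none.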
TDP1 cell noCPT: qHTS for Inhibitors of human tyrosyl-DNA phosphodiesterase 1 (TDP1): qHTS in cells in absence of CPT. DT40 Tdp1-/- hTDP1 cells, no CPT, ATP luminescence, 48 h. Potency, µM (doses to about 46.2 µM), without a hit: top-dose activity change, negative = growth inhibition, most hits filed as inhibitors. actives 15% (n = 420,000); further: potency means the concentration at half of the fitted maximal effect; nearly all actives have a fitted effect of over 55% in size
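DT40 Tdp1-/-;hTDP1 cells, no CPT (DMSO vehicle only), 400 cells/well; compounds pin-transferred; ≥48 hr, 37 °C; CellTiter-Glo 30 min RT dark, luminescence read.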
HT1080NT lethal: kills 2HG-producing HT-1080-NT fibrosarcoma cells. actives 1.6% (n = 360,000). HT-1080-NT fibrosarcoma viability, CellTiter-Glo ATP luminescence, 48 h. Potency, µM (series often up to 46.1 µM), for the others: at the highest dose activity, negative = less viability, most hits filed as cytotoxic. AID 686970;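 further: NT is the 2HG producing partner of a matched IDH1 knockdown line; potency means the concentration at half of the fitted maximal effect; 0% = DMSO-treated cells and -100% = media-only wells without cells; nearly all actives have a fitted effect of over 55% in size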
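Luminescent CellTiter-Glo readout after 48 hours of compound exposure at 37 degrees C defined viability of HT-1080-NT cells. Activity was normalized to DMSO wells and cell-free media wells; concentration-response curves were fitted and assigned curve classes.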
* = called active by the depositor; ? = inconclusive; · = not tested or not shown. Unless noted, the call rests on the fitted dose curve; in most records, active means well fitted curve in the direction sought with a large enough effect; inconclusive means small, poorly fitted or top-dose-only effect, or another doubt; inactive means no such curve, though single readings can be large; an effect the other way counts as inactive or inconclusive. Unless noted, on the % scale 0 is the no-effect control and ±100 the full control effect.

SMILES	TDP1 cell CPT	uPA surface inh	IL1B secr inh	HT1080 IDH1KD tx	TDP1 cell noCPT	HT1080NT lethal
O=C(Cc1cccs1)N/N=C/C=C/c1ccccc1	-4.9%	-12.3%	23.0	-0.3%	-8.9%	-6.9%
O=S1(=O)N[C@@H](Cc2ccccc2)COc2cc(Br)ccc21	0.3%	-17.9%	7.9	-10.0%	-15.9%	-14.6%
COc1cc2c(cc1[N+](=O)[O-])-c1ccc([N+](=O)[O-])cc1C2=NNC(N)=S	?	·	-15.4	-0.4%	7.31µM*	2.1%
COc1ccc(NS(=O)(=O)c2ccc(NC(=O)c3ccc(CN4CCOCC4)cc3)cc2)cc1	18.4µM*	-9.9%	?	?	23.1µM*	-31.7%
CCn1c2c(c3cc(Br)ccc31)CCC/C2=N\O	1.1%	·	19.9	?	?	?
COc1cc2c3c(c1)C(C)=CC(C)(C)N3C(=O)C2=O	0.731µM*	-4.6%	0.0	3.26µM*	0.82µM*	10.3µM*
O=C(NCc1cccc(C(F)(F)F)c1)c1ccc2nc([C@@H]3O[C@H](CO)[C@@H](O)[C@H]3O)[nH]c2c1	-14.6%	·	13.4	6.4%	-12.0%	18.6%
C=CCn1c(SCC(=O)NCCC2=CCCCC2)nc2ccc(Cl)cc2c1=O	23.1µM*	1.6%	1.7	2.4%	?	-1.6%
CN1CCN(S(=O)(=O)c2ccc([N+](=O)[O-])cc2)CC1	-5.5%	12.4%	4.0	-3.1%	17.7%	-3.2%
COc1ccc(-c2c(C(F)(F)F)nn(C)c2NC(=O)CSCC(=O)O)cc1	12.3%	-0.4%	29.0	28.9%	0.3%	12.5%
O=S(=O)(c1ccc(Cl)cc1)c1cnc2ccccc2n1	-76.8%	-16.0%	-99.1*	?	-89.4%	?
Cc1cc(Br)ccc1NC(=O)CNC(=O)Cn1ncc(Cl)c(Cl)c1=O	4.11µM*	-0.4%	-97.6*	2.59µM*	3.66µM*	3.66µM*
COCCCn1c(SCC(N)=O)nnc1-c1ccccc1	-8.1%	8.7%	14.5	8.8%	-20.7%	0.1%
CC(=O)Nc1cccc(C(=O)N2CCN(S(=O)(=O)c3ccc4ccccc4c3)CC2)c1	-19.0%	-3.2%	-25.3	-13.0%	5.3%	-10.1%
CC(C)c1ccc(CN(Cc2ccco2)c2cnc(S(C)(=O)=O)nc2C(=O)Nc2ccc(F)cc2)cc1	?	·	·	·	20.6µM*	·
CN(c1ccccc1)c1nccc(=O)[nH]1	4.0%	27.4%	6.4	11.4%	-3.3%	15.5%
COc1ccc(NC(=O)c2cn3c4c(ccc(Cl)c4c2=O)OC(C)C3)cc1OC (stereo not drawn)	-8.7%	·	·	·	?	·
O=C(NCCCN1CCN(Cc2ccccc2)CC1)C1CCN(c2nnc(-n3cccc3)s2)CC1	?	8.5%	0.0	-3.9%	25.9µM*	-2.4%
C#CCN(Cc1ccccc1)S(=O)(=O)C=C	25.1µM*	?	-65.1*	-14.2%	?	-28.2%
CC(=C/c1ccco1)/C=N/NC(=O)CSc1nnc(SCc2ccc(C)cc2)s1	-1.5%	-9.1%	5.0	-1.1%	?	-2.3%
CCn1cc2c(n1)-c1c(oc(C(=O)Nc3cccc(C)c3C)c1C)CC2	?	·	·	·	14.6µM*	·
CN1CC(=O)N2C(c3ccc(Cl)cc3)c3[nH]c4ccccc4c3C[C@H]2C1=O (stereo partly drawn)	14.6µM*	5.62µM*	-13.7	?	?	-30.0%
O=C(CN(Cc1cccs1)C(=O)CNS(=O)(=O)c1ccccc1)NC1CCCC1	8.8%	5.4%	0.0	4.5%	-20.6%	10.9%
O=C(CSc1nnc(CCCN2C(=O)c3cccc4cccc(c34)C2=O)n1-c1ccccc1)N1CCN(CCO)CC1	?	10.7%	?	13.6%	?	3.9%
Cc1ccc(C)n1-c1nnc(N2CCC(C(=O)NCCCN3CCN(C)CC3)CC2)s1	25.9µM*	-13.7%	?	-10.4%	?	-3.1%
SMILES	TDP1 cell CPT	uPA surface inh	IL1B secr inh	HT1080 IDH1KD tx	TDP1 cell noCPT	HT1080NT lethal
COc1ccccc1-c1nnc(SCC(=O)Nc2ccc(Cl)cc2Cl)o1	-17.2%	·	10.3	-7.3%	-22.9%	1.5%
CCOC(=O)N1CCc2c(sc3c2c(=O)n(Cc2ccccc2)c(=O)n3Cc2c(F)cccc2Cl)C1	13µM*	·	·	·	18.4µM*	·
CCOC(=O)c1c(C)[nH]c(C)c1S(=O)(=O)N1c2ccccc2CC1C (stereo not drawn)	?	-2.1%	8.6	-0.9%	?	-6.6%
Cc1cccc(C(=O)NCC(=O)OCc2cc(=O)n3nc(C4CCCCC4)sc3n2)c1	1.5%	·	·	·	1.2%	·
CCN(CC)C(=O)[C@H]1C[C@H](CC(=O)NCCN2CCOCC2)C(=O)N2CCc3c([nH]c4cc(CCC(=O)N(C)C)ccc34)[C@]12C	-0.3%	5.6%	-9.8	5.4%	-5.8%	-1.2%
CCN(CC)CCOC(=O)c1cccnc1	1.6%	·	·	·	-7.9%	·
CC1CCCN(S(=O)(=O)c2ccc3[nH]c4c(c3c2)CCCC4)C1 (stereo not drawn)	20.6µM*	6.8%	22.9	?	?	?
O=C(O)c1ccc(Cl)c(NC(=S)NC(=O)c2ccccc2[N+](=O)[O-])c1	-3.4%	2.3%	1.2	13.8%	11.8%	13.6%
O=C(C1CCN(S(=O)(=O)c2cccc3nsnc23)CC1)N1CC=C(c2ccccc2)CC1	18.4µM*	-8.7%	7.6	-15.9%	16.4µM*	-6.8%
CCOc1cc2c(cc1OCC)C(CC(=O)OC)N(C(=O)Nc1cc(C)cc(C)c1)CC2 (stereo not drawn)	-17.6%	·	·	·	-27.1%	·
Cc1cc(-c2ccccc2)c2ccc(NC(=O)C(C)(C)C)nc2n1	20.6µM*	19.7%	-12.8	1.0%	14.6µM*	-6.2%
O=C(Nc1ccccc1N1CCCC1)c1ccc([N+](=O)[O-])o1	23.1µM*	?	-93.0*	?	?	?
COc1ccc(Cl)cc1Cn1c(C)c(C(=O)NCc2ccc(F)cc2)sc1=O	?	·	-3.8	?	?	-29.6%
Cc1ccc(CN(C(=O)COc2cccc([N+](=O)[O-])c2)c2ccccn2)cc1	?	·	·	·	20.6µM*	·
O=C(c1cc(-c2ccccc2)nc2ccccc12)N1CCN(c2ccccc2O)CC1	16.4µM*	-4.9%	-6.9	?	18.4µM*	-11.7%
